Most compounds without a hit are left out; they make up all but 28% or so of the library.
PLK1 PBD inh: Plk1 (human) PBD binding inhibition; P53350; Plk1 PBD phosphopeptide binding, fluorescence polarization; inhibition, %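 (tested at about 20 µM)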; 0.13% of 97,000 active; in the data active = inhibition above about 34%, passing the limit was not always enough
Target sequence (P53350 whole entry, looked up): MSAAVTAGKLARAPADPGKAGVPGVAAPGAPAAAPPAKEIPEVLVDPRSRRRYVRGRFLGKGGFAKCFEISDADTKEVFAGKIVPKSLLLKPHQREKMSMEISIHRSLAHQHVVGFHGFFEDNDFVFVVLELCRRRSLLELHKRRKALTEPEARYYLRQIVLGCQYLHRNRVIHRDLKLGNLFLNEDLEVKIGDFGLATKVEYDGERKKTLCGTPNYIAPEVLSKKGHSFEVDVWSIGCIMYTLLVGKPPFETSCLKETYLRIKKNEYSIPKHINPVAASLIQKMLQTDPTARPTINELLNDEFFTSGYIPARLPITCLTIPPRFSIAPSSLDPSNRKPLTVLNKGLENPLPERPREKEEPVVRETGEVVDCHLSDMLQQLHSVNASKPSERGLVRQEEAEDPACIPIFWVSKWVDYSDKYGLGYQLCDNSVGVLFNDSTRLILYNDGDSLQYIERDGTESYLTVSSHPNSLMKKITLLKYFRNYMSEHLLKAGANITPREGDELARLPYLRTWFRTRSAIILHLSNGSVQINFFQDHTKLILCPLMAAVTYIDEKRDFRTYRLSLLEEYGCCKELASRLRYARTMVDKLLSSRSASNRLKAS
CYP2C9 inh: blocks human cytochrome P450 2C9; inhibition, % at 5 µM; P11712; CYP2C9 Supersomes, luciferin-H conversion, luminescence; 20% of 96,000 active; AID 777;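 active = blocking of liver enzyme CYP2C9 beyond about 50% at 5 µM, limit read from the data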
CYP2C9 act: activators of human CYP2C9; P11712; recombinant CYP2C9, luciferin-H conversion, luminescence; stronger effect = higher value; factor 1 = untreated enzyme, 0 = blocked; activation factor at 5 µM; 1.4% of 96,000 active;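 active = activation factor of 2 or more for CYP2C9 at a 5 µM dose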;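 note: 0 = sulfaphenazole-blocked wells and 1 = vehicle-only wells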
CYP2C19 inh: human CYP2C19 inhibition; P33261; CYP2C19 Supersomes, luciferin-H EGE luminescence, 30 min; inhibition, % at 5 µM; 21% of 96,000 active; AID 778;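 active = CYP2C19 inhibition above a set limit at 5 µM in the primary screen, cut at about 50% in these data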;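 note: plate controls were negative control wells for no effect and 2.5 mM tranylcypromine positive control for full effect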
PLK1 inh: inhibitors of human PLK1 kinase; P53350; recombinant PLK1 kinase, TR-FRET peptide phosphorylation; inhibition, % at 10 µM; 0.53% of 97,000 active;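 active = inhibition of 50% or more in the single-concentration screen; inactive = inhibition below 50%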;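 note: 0% = DMSO max control and 100% = H-89 dihydrochloride min control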
CYP2C19 act: activators of human cytochrome P450 2C19. recombinant CYP2C19, luciferin-H EGE luminescence; stronger effect = higher value; 0 = fully inhibited enzyme, 1 = untreated enzyme. activation factor at 5 µM. 96,000 tested, under 10 active. AID 1025;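 active = activation factor of at least 2 at 5 µM in the primary screen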;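 note: 0 = wells with 2.5 mM tranylcypromine and 1 = vehicle-only wells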
An asterisk follows results filed as active; . = not tested or not shown.

SMILES	PLK1 PBD inh	CYP2C9 inh	CYP2C9 act	CYP2C19 inh	PLK1 inh	CYP2C19 act
CC1C(=O)C(C)C(c2cccs2)NC1c1cccs1 (stereo not given)	18	15	0.8	92*	-7	0.1
O=C(CCCCCNc1nc(=S)[nH]c2ccccc12)N1CCN(c2ccccn2)CC1	-6	62*	0.4	57*	-3	0.4
c1cncc(-c2nc(N3CCCCCC3)c3ccccc3n2)c1	-16	77*	0.2	39	-10	0.6
COc1ccc2c(c1)N(C(=O)CSc1n[nH]c(C)n1)C(C)(C)C=C2C	7	4	1	42	-7	0.6
C/C(=N\NS(=O)(=O)c1ccc(C)c([N+](=O)[O-])c1)c1cc2ccccc2o1	12	37	0.6	-4	-12	1
CC1(C)Cc2c(ccc3ccccc23)C(NNC(=O)c2cccnc2)=N1	-10	-1	1	-3	-7	1
CCOC(=O)c1c(C)[nH]c(N=Nc2cccc(C)c2)c1C	-7	93*	0.1	56*	-4	0.4
O=C(CSc1nnc(-c2ccccc2)o1)Nc1ccccc1F	2	29	0.7	57*	-3	0.4
CCOC(=O)C1CCN(c2nc3ccccc3nc2C(C#N)C(=O)OC(C)COC)CC1 (stereo not given)	.	63*	0.4	61*	.	0.4
Cc1ccc(C)c(NC(=O)CNS(=O)(=O)c2ccccc2)c1	26	-105	2.1*	79*	-13	0.2
Cc1ccc(OCCN2C(=O)OC(C)(C)C2(C)O)cc1 (stereo not given)	3	10	0.9	37	-11	0.6
CCOC(=O)c1[nH]c2ccccc2c1CCCN1C(=O)c2ccccc2C1=O	-4	86*	0.1	79*	-12	0.2
COc1ccccc1NC(=O)CN1CCN(CC(=O)Nc2ccc3c(c2)OCCO3)CC1	21	9	0.9	94*	-15	0.1
O=C(Oc1ccccc1C(=O)Oc1ccccc1)c1ccco1	5	47	0.5	38	0	0.6
COc1cccc(/C=N/n2nnnc2N)c1OCc1ccccc1Cl	-9	.	.	.	-9	.
CC(C(=O)N1CCOCC1)(c1ccccc1)c1ccccc1	-4	24	0.8	94*	-9	0.1
Cc1sc(NC(=O)c2ccco2)c(C(c2cccnc2)N2CCC(C)CC2)c1C (stereo not given)	10	76*	0.2	88*	-15	0.1
O=C(Nc1cccc([N+](=O)[O-])c1)C12CC3CC(C1)CC(n1cnc([N+](=O)[O-])n1)(C3)C2	-28	7	0.9	14	-11	0.9
CCn1c(SCC(=O)Nc2ccccc2N2CCCCC2)nc2c1c(=O)n(C)c(=O)n2C	-18	79*	0.2	39	-4	0.6
COCCNC(=O)C(c1ccc(C)o1)N(C(=O)c1snc(C(N)=O)c1N)c1cc(C)cc(C)c1 (stereo not given)	8	56*	0.4	66*	-12	0.3
O=C(c1ccc(Cl)cc1)c1nnc(-c2ccncc2)o1	.	47	0.5	78*	.	0.2
CC1=C(C(=O)OCC2CCCO2)C(c2ccc(O)cc2)NC(=O)N1 (stereo not given)	.	-8	1.1	0	.	1
O=C(O)CN1C(=O)Nc2ccc(Br)cc2C1c1ccccc1 (stereo not given)	.	11	0.9	10	.	0.9
CCOC(=O)C1CCCN(C(=O)c2c(-c3ccccc3Cl)noc2C)C1 (stereo not given)	-13	69*	0.3	79*	-8	0.2
S=c1nc(C2CC2)[nH]c2ccccc12	-4	4	1	-11	-16	1.1
SMILES	PLK1 PBD inh	CYP2C9 inh	CYP2C9 act	CYP2C19 inh	PLK1 inh	CYP2C19 act
Cc1cc(O)c(C(C[N+](=O)[O-])c2ccc(Cl)cc2Cl)c(=O)o1 (stereo not given)	-5	98*	0	77*	1	0.2
O=C(CCc1ccccc1)Nc1nnc(-c2ccc3c(c2)CCCC3)o1	24	-22	1.2	30	-9	0.7
O=C(CSc1ccc2ccccc2c1)Nn1cnnc1	-1	90*	0.1	88*	-4	0.1
Cc1c(C(=O)NCCN2CCOCC2)oc2ccccc12	-5	6	0.9	54*	-7	0.5
Cn1c(SCc2cccc(Cl)c2)nc(C(F)(F)F)cc1=O	14	11	0.9	26	-8	0.7
CCOC(=O)c1[nH]c2ccc(OC)cc2c1NC(=O)CN1CCc2ccccc2C1	15	81*	0.2	77*	-3	0.2
Cc1ccc(S(=O)(=O)NCCOc2nc(N3CCOCC3)nc(N3CCOCC3)n2)cc1	-4	36	0.6	24	-22	0.8
Cc1sc2c(=O)n3c(nc2c1C(=O)NCCCN1CCOCC1)CCCCC3	-2	90*	0.1	86*	-4	0.1
O=C(CS(=O)(=O)c1cn(Cc2ccccc2Cl)c2ccccc12)N1CCOCC1	14	.	.	.	-14	.
O=C(c1cc2c(s1)CCCCC2)N1CCN(c2ncccn2)CC1	-8	92*	0.1	69*	-6	0.3
CCCCOc1ccc(/C=C/C(=O)NCCc2nc3ccccc3[nH]2)cc1	-8	34	0.7	32	-15	0.7
COc1ccc(N2C(=O)CC(NCc3cccc(F)c3)C2=O)cc1 (stereo not given)	.	11	0.9	13	.	0.9
O=C(Nc1sc2c(c1C(=O)O)CCCCC2)c1ccco1	-33	51*	0.5	40	-13	0.6
C=CCSC1=C(C#N)C(c2ccccc2OC)CC(=O)N1 (stereo not given)	-16	24	0.8	47	-11	0.5
CCc1nnc(NC(=O)CSc2nnc(-c3ccncc3)n2C)s1	-19	.	.	.	-12	.
O=C(c1ccccc1)N1CCN(C(=O)c2ccccc2)CC1	3	.	.	.	-9	.
O=Cc1cn(CC(=O)N2CCCc3ccccc32)c2ccccc12	-2	.	.	.	-16	.
O=C(O)c1sc2cc(C(F)(F)F)cnc2c1-c1ccccc1	22	-10	1.1	-3	-9	1
CCC1(CC)C(=O)C(C)(C)C(=O)OC1c1cccs1 (stereo not given)	-20	44	0.6	96*	-7	0
COc1cc(/C=C(\C#N)c2nc3ccccc3[nH]2)ccc1Oc1ccc([N+](=O)[O-])cn1	-35	37	0.6	12	-1	0.9
NC(=O)c1nsnc1-c1ccccc1O	.	16	0.8	-4	.	1
S=c1[nH]nc(-c2cc3ccccc3o2)n1Cc1ccccc1	5	.	.	.	-5	.

High-throughput results from PubChem.
